Spn MK inh: blocks S. pneumoniae mevalonate kinase | purified MK, PK/LDH-coupled NADH absorbance 340 nm | inhibition, % at 10 µM | 65,000 compounds, 0.48% hits | AID 555;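 active = ranked among the strongest by inhibition in the single 10 µM screen, a fixed top-ranked set picked for dose follow-up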
Spn DPM-DC inh: S. pneumoniae DPM-DC inhibition | purified DPM-DC, PK/LDH coupled NADH fluorescence | calls only at 10 µM | 65,000 compounds, 0.49% hits | AID 556;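 active = the 320 compounds with the highest percent inhibition in the single-dose primary screen, excluding strongly autofluorescent ones, cut at about 32% in these data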;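 note: kinetic rate of NADH fluorescence loss reporting ADP formed by the decarboxylase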
Abs 340nm: compound absorbs light at 340 nm | compound absorbance at 340 nm, fold over control | fold change at 10 µM | 65,000 tested, under 10 active;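 active = at 10 µM dose, initial 340 nm absorbance at least 2 fold that of control wells; inactive = change under 2 fold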;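 note: initial absorbance extrapolated from kinetic A340 decline of NADH oxidation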
Spn PMK inh: blocks S. pneumoniae phosphomevalonate kinase | 65,000 compounds, 0.49% hits | AID 539 | inhibition, % at 10 µM | purified PMK, PK/LDH-coupled NADH absorbance 340 nm;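 active = top-ranked compounds by inhibition in the single 10 µM screen, taking a fixed number of the strongest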
Fluor 339 460: intrinsic fluorescence of library compounds, ex339/em460 – biochemical, MLSMR library, data from DPM-DC assay, artefact control, profiling panel | compound autofluorescence, ex339/em460 nm, NADH buffer; hits give high values; 1 = no-compound wells, NADH background | fluorescence fold increase at 10 µM | 65,000 compounds, 5.5% hits | AID 709;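 active = at 10 µM, mean starting fluorescence two-fold or more over control wells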;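 note: signal is the first read of a kinetic run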
NADH coupling: inhibitors of enzymes used to reach an NAD/NADH endpoint; coupled PK/LDH NADH assays, four targets; IC50, µM (top dose mostly 10 µM); 65,000 compounds, 0.02% hits; AID 774;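 active = single-dose screening hits from any of four coupled enzyme assays that gave an IC50 when retested across doses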;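 note: the DPM-DC format reads NADH fluorescence rather than 340 nm absorbance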
Numbers stand for hits; i = inactive; nt = not tested or not shown; + = active, no number. Most compounds without a hit are left out; they make up all but 6.5% or so of the library.

SMILES	Spn MK inh	Spn DPM-DC inh	Abs 340nm	Spn PMK inh	Fluor 339 460	NADH coupling
CCOC(=O)N1CCN(S(=O)(=O)c2ccc(C(=O)Nc3nc4ccccc4s3)cc2)CC1	i	nt	i	i	4.52	i
COc1ccc(-n2nc(C(=O)NCC(=O)NCc3ccco3)c3ccccc3c2=O)cc1	i	i	i	i	i	i
CCOC(=O)C1CCN(C(=O)CSC2=NCCS2)CC1	i	i	i	i	i	i
Cc1ccc(OCC(=O)N2CCN(C(=O)CCC3CCCC3)CC2)cc1	i	i	i	i	i	i
Cc1csc2ncc(C(=O)NC(C)c3ccccc3)c(=O)n12 (stereo not given)	i	nt	i	i	2.1	i
COc1ccc2c(C)cc(=O)oc2c1C	i	nt	i	i	2.09	i
COc1ccc(-c2nc(-c3cccs3)c(-c3cccs3)[nH]2)cc1O	i	i	i	i	2.96	i
COCCNC(=O)c1c(N)sc2c1CCCC2	i	i	i	i	2.1	i
Cc1ccc2cc(-c3noc(C4CCCO4)n3)c(=O)[nH]c2c1 (stereo not given)	i	nt	i	i	2.2	i
C=CCn1c(SCc2nc3ccccc3nc2C)nnc1-c1ccoc1C	i	i	i	i	i	i
Cc1occc1-c1nnc(SCC(=O)N2CCOCC2)n1Cc1ccco1	i	i	i	27	i	i
CCOC(=O)N1CCN(c2ncnc3c2oc2nc(CC(C)C)c4c(c23)CCC4)CC1	i	i	i	i	i	i
Nn1c(CSc2nc3ccccc3o2)nnc1CSc1nc2ccccc2o1	i	i	i	i	i	i
CC(=O)N1CCc2cc3nc(C)cc(C)c3cc21	i	nt	i	i	4.1	i
O=C1Nc2ccc(S(=O)(=O)N3CCOCC3)c3cccc1c23	i	nt	i	i	4	i
COc1ccc(-c2c3c(=O)n(C)c(=O)n(C)c3cn2-c2ccccc2)cc1	i	nt	i	i	3.8	i
COc1ccc2[nH]c(=O)c(CN(CCCN(C)C)C(=O)Nc3ccccc3)cc2c1	i	i	i	i	2.7	i
O=C(CSc1ccc2nnc(-c3ccc(F)cc3)n2n1)NCC1CCCO1 (stereo not given)	i	i	i	i	2.28	i
CCc1nnc(NC(=O)Cn2nc(-c3ccccc3OC)ccc2=O)s1	i	i	i	i	i	i
CC(=O)Nc1ccc(-c2nc3c(C)cccc3[nH]2)cc1	i	i	i	i	2.1	i
O=C(c1ccco1)c1cn(CC(=O)N2CCCCC2)c2ccccc12	i	i	i	i	i	i
COc1ccc(CNc2nc(-c3cccnc3)nn2C(=O)c2cccs2)cc1	i	i	i	i	i	i
CN(C)S(=O)(=O)Nc1ccccc1C(N)=O	i	nt	i	i	2.92	i
O=c1c(-c2ccccc2)c(O)c2cccc3c2n1CCC3	43	+	i	66	i	i
OC1(c2cccc(C(F)(F)F)c2)CCN(c2ncnc3c2[nH]c2ccc(F)cc23)CC1	i	i	i	i	2.5	i
SMILES	Spn MK inh	Spn DPM-DC inh	Abs 340nm	Spn PMK inh	Fluor 339 460	NADH coupling
CCOC(=O)C1CCCN(C(=O)c2cnn3c(C(F)F)cc(-c4ccc(C)cc4)nc23)C1 (stereo not given)	i	i	i	i	2.3	i
O=C(Nc1c(C(=O)Nc2cccc(F)c2)oc2ccccc12)c1ccc2c(c1)OCO2	i	nt	i	i	5.01	i
O=C(O)c1cc(-c2ccccc2)nc2ccccc12	i	i	i	i	i	i
CCOc1nc(-c2ccccc2)ccc1-c1noc(-c2cccnc2)n1	i	nt	i	i	i	i
C=CCn1c(SCC(=O)/C(C#N)=C(\C)N)nnc1C1CCCCC1	i	i	i	i	i	i
CC(C)Oc1ccc(CNC2CCOC(C)(C)C2)cc1 (stereo not given)	i	i	i	i	i	i
CCOC(=O)c1[nH]c2cc3c(cc2c1NC(=O)CN1CCCCC1C)OCO3 (stereo not given)	i	nt	i	i	2.3	i
COC(=O)c1cc(=O)nc2sccn12	i	i	i	27	i	i
Cc1cccn2c(=O)c3cc(C#N)c(=O)n(-c4c(C)n(C)n(-c5ccccc5)c4=O)c3nc12	i	i	i	i	i	i
CCOC(=O)N1CCC(N2CC34C=CC(O3)C(C(=O)O)C4C2=O)CC1 (stereo not given)	i	i	i	i	i	i
Cc1ccc2c(c1)N(CC(=O)OC(CC(C)C)C(=O)NC1CCCC1)C(=O)CO2 (stereo not given)	i	i	i	i	i	i
Cc1cc(=O)oc2cc(OC(C)C)ccc12	i	nt	i	i	2.1	i
Cc1ccc(-n2c(=O)c(C#N)cc3c(=O)n4ccccc4nc32)cc1	i	nt	i	i	3.3	i
O=C(Cc1ccccc1)N1CCCC(c2nc(-c3cccs3)no2)C1 (stereo not given)	i	i	i	i	i	i
CCOC(=O)C1=C(C)NC(=O)NC1c1cc(Br)c(O)c(OC)c1 (stereo not given)	i	i	i	i	i	i
COc1cccc(/C=N/n2c(C)nc3ccccc32)c1OC	i	i	i	i	i	i
CCCCn1c(=NC(=O)c2ccco2)c(C(=O)OCC)cc2c(=O)n3ccccc3nc21	i	nt	i	i	2.2	i
N#C/C(=C\C1CC=CCC1)c1nc2ccccc2[nH]1 (stereo not given)	i	+	i	i	i	i
COCCNC(=O)C(c1ccc(C)o1)N(C(=O)c1snc(C(N)=O)c1N)c1ccc(C)c(C)c1 (stereo not given)	i	i	i	i	i	i
COc1ccc(OC)c(NC(=O)CSc2nnc(N)s2)c1	i	i	i	i	i	i
CCOC(=O)c1ccccc1NC(=O)C1COc2ccccc2O1 (stereo not given)	i	i	i	i	i	i
CC1=C(C(=O)OC(C)C)C(c2cccnc2)C2=C(CCCC2=O)N1 (stereo not given)	i	nt	i	i	2.2	i
Cc1nc(N2CCOCC2)c(C#N)c2c1COC(C)(C)C2	i	nt	i	i	2.3	i
Cc1ccc(CNC(=O)CSc2nc(N3CCCCC3)nc(N3CCCCC3)n2)cc1	i	i	i	i	i	i
CCOC(=O)c1nn(-c2ccccc2)c(=O)c2c(N)scc12	i	i	i	i	i	i
COc1ccc(-c2nnc(SCC(=O)NC(=O)NCc3ccco3)o2)cc1	i	i	i	i	i	i
CCOC(=O)C(Cc1ccccc1)C(=O)Nc1nccs1 (stereo not given)	i	+	i	i	i	i
Oc1ccc(CN2CCCCC2)nc1-c1ccccc1	i	i	i	i	3.3	i
COCCOC(=O)C1=C(C)NC2=C(C(=O)CC(c3cccs3)C2)C1c1ccsc1 (stereo not given)	i	i	i	i	2.4	i
c1ccc2c(-n3cccn3)cccc2c1	i	i	i	i	i	i
